Active and inactive are the calls of the source. The call rests on the fitted dose curve.
experiment: Immunofluorescence assay for KAP-1 phosphorylation on Ser824 for Identifying a Potential Treatment of Ataxia-Telangiectasia: SAR for Probe; details: F2112 A-T fibroblasts, pKAP-1 S824 immunofluorescence
Excerpt: NIH Chemical Genomics Center [NCGC] NIH Molecular Libraries Probe Centers Network [MLPCN] MLPCN Grant: MH089030-01 Assay Submitter (PI): Wei Zheng and Yosef Shiloh Ataxia-telangiectasia (A-T) is a devastating and progressive disease for which, there is no cure. Although A-T is a multisystem disease, it is stereotyped characterized by its neurological symptoms such as truncal ataxia, due to cerebellar cortical degeneration of the Purkinje and granule cells. Other symptoms of A-T are telangiectasias (dilated blood vessels), primary immunodeficiency, marked sensitivity to ionizing radiation (IR), chromosomal instability and predisposition to cancer. The underlying genetic cause of A-T is null mutations in the ATM (A-T mutated) gene. ATM is a nuclear serine/threonine kinase that functions as a master regulator of the cellular responses to double strand breaks (DSBs) in the DNA. Upon activation by DSBs, ATM phosphorylates a plethora of downstream targets, including KAP-1 on […]. KAP-1 phosphorylation occurs shortly in response to DSBs and mediates global chromatin relaxation, which facilitates DSB repair. To screen for small molecules that will compensate for the loss of ATM in cells derived from A-T patients, we monitored KAP-1 phosphorylation as a readout for ATM-like activity using an AlphaLISA assay.
qHTS Assay Protocol: 1. […] Plates are the read on InCell.

Structure (SMILES) | Potency
CC(=O)c1c(O)c(C)c(O)c(Cc2c(O)c3c(c(C(=O)/C=C/c4ccccc4)c2O)OC(C)(C)C=C3)c1O | 10 µM (active)
